Measured values taken from the supplement of paper PMC7595190.
Values without a mark were called inactive.

Test system: MV4-11
Assay: CellTox Green cytotoxicity fluorescence relative to DMSO vehicle (fold of vehicle RFU); higher = more cell death (loss of membrane integrity), active = 2 or more
Procedure: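 Paediatric AML cell lines (MV4-11, CMK, Kasumi-1; 4x10^4 cells/well, 96-well) treated with single compounds from the Selleckchem apoptosis library at 0.01, 0.1 and 1 µM. Cytotoxicity was read with CellTox Green (RFU, Ex 485/Em 520) at 24, 48 and 72 h and normalised to the 0.1% DMSO vehicle. Normalised RFU >= 2 was taken as a successful, cell-killing treatment.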

SMILES	CellTox Green cytotoxicity fluorescence (0.01 µM, 24 h)	CellTox Green cytotoxicity fluorescence (0.01 µM, 48 h)	CellTox Green cytotoxicity fluorescence (0.01 µM, 72 h)	CellTox Green cytotoxicity fluorescence (0.1 µM, 24 h)	CellTox Green cytotoxicity fluorescence (0.1 µM, 48 h)	CellTox Green cytotoxicity fluorescence (0.1 µM, 72 h)	CellTox Green cytotoxicity fluorescence (1 µM, 24 h)	CellTox Green cytotoxicity fluorescence (1 µM, 48 h)	CellTox Green cytotoxicity fluorescence (1 µM, 72 h)
Cc1cc2c(C(C)C)c(O)c(O)c(C=O)c2c(O)c1-c1c(C)cc2c(C(C)C)c(O)c(O)c(C=O)c2c1O	0.979	1	1	1	1	0.993	0.973	0.959	1.02
COc1ccc2c(c1)/C(=C/c1cnc[nH]1)C(=O)N2	0.929	0.92	0.921	0.92	0.94	0.941	0.987	1.03	1.05
CC[C@H](C)[C@@H]([C@@H](CC(=O)N1CCC[C@H]1[C@H](OC)[C@@H](C)C(=O)N[C@H](C)[C@@H](O)c1ccccc1)OC)N(C)C(=O)[C@@H](NC(=O)[C@@H](NC)C(C)C)C(C)C [Monomethyl auristatin E]	1.19	2.42 (active)	2.81 (active)	1.3	2.48 (active)	2.73 (active)	1.58	2.5 (active)	2.74 (active)
COc1cc(C)[nH]c(=O)c1CNC(=O)c1c(C)n([C@H](C)C2CCOCC2)c2ccccc12	0.942	0.94	0.941	0.942	0.951	0.957	0.942	0.936	0.948
